Cav3 T inh: human Cav3.2 channel inhibition, primary screen | 100,000 tested, 4% active | Cav3.2-expressing cells, Fluo-4 calcium fluorescence FDSS; hits give low values | B-score at 10 µM | O95180;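 active = single-dose well whose peak fluorescence ratio is a statistical outlier from its plate by either plate-standardised score or position-corrected B-score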
CYP2C9 act: CYP2C9 (human) activation | 96,000 tested, 1.4% active | activation factor at 5 µM | P11712 | recombinant CYP2C9, luciferin-H conversion, luminescence; hits give high values; factor 1 = untreated enzyme, 0 = blocked;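 active = activation factor of 2 or more for CYP2C9 at a 5 µM dose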
Target sequence (P11712 whole entry, looked up): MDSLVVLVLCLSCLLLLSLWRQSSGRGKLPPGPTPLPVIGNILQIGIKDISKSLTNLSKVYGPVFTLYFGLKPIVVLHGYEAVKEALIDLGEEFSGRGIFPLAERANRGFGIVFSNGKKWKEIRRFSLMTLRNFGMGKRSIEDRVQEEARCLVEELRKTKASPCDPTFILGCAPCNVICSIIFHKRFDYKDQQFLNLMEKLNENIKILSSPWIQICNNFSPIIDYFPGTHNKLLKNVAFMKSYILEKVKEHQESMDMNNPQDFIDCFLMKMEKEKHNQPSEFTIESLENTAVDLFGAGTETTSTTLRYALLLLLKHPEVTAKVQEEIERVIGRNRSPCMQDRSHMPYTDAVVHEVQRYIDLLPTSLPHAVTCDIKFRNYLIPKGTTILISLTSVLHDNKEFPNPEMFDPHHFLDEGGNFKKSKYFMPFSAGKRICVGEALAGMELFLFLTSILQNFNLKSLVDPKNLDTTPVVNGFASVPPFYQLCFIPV
PTK2B oligo ant: antagonists of human Pyk2 oligomerization; Q293 cells, Pyk2 FERM NanoBiT luminescence; hits give low values; z-score (the deposit names both 25 µM and 10 µM); 99,000 tested, 0.83% active; Q14289;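 active = Z-score of -3 or lower, scaled per plate to the spread of control and sample wells; inactive = z-score above -3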;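 note: negative z-score means lost luminescence so less FERM oligomerization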
CYP2C19 act: activators of human cytochrome P450 2C19; recombinant CYP2C19, luciferin-H EGE luminescence; hits give high values; 0 = fully inhibited enzyme, 1 = untreated enzyme; 96,000 tested, under 10 active; activation factor at 5 µM;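 active = activation factor of at least 2 at 5 µM in the primary screen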
CYP2C9 inhib: human CYP2C9 inhibition; inhibition, % at 5 µM; 96,000 tested, 20% active; CYP2C9 Supersomes, luciferin-H conversion, luminescence;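 active = blocking of liver enzyme CYP2C9 beyond about 50% at 5 µM, limit read from the data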
CYP2C19 inhib: human CYP2C19 inhibition | CYP2C19 Supersomes, luciferin-H EGE luminescence, 30 min | AID 778 | 96,000 tested, 21% active | inhibition, % at 5 µM;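 active = CYP2C19 inhibition above a set limit at 5 µM in the primary screen, cut at about 50% in these data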
Large screens that a line does not name were inactive. The list is not random: actives were taken first. Their share in the collection is about 27%.

Cc1ccccc1-n1nnnc1Sc1nnnn1-c1ccccc1	CYP2C19 inhib 87.9
Cc1noc(C(=O)Nc2ccc3c(c2)OCO3)c1Cl	none (no result: CYP2C9 act, PTK2B oligo ant, CYP2C19 act, CYP2C9 inhib, CYP2C19 inhib)
Cc1nn(Cc2ccccc2)c(N)c1C#N	none
COc1cccc(C2CC(c3cccc(NS(C)(=O)=O)c3)=NN2C(=O)c2ccccc2)c1OC (centres undefined)	none (no result: Cav3 T inh, CYP2C9 act, CYP2C19 act, CYP2C9 inhib, CYP2C19 inhib)
COC(=O)c1nn(-c2ccccc2)c(Sc2ccc(Br)cc2)c1/C=N/O	CYP2C9 inhib 73
CC(C)Cc1ccc(C(C)C(=O)OCC(=O)c2c[nH]c3ccccc23)cc1 (centres undefined)	none
COc1ccc(C2CCCN2C(=O)Nc2ccccc2)cc1OC (centres undefined)	CYP2C19 inhib 72 (no result: PTK2B oligo ant)
CC(=Nc1ccc2c(c1)nc(CO)n2C)C1=C(O)CC(C)(C)CC1=O	none
CSc1ccc(S(=O)(=O)Nc2ccc(S(=O)(=O)Nc3ccc(C)cc3)cc2)cc1	CYP2C9 inhib 100.3, CYP2C19 inhib 94.8
Cc1sccc1C1C(C#N)=C(N)SC(N)=C1C#N	none (no result: Cav3 T inh, PTK2B oligo ant)
Cc1cc(OC(=O)c2c(C)cc(OC(=O)c3c(C)cc(O)cc3O)cc2O)cc(O)c1C(=O)O	none (no result: CYP2C9 act, PTK2B oligo ant, CYP2C19 act, CYP2C9 inhib, CYP2C19 inhib)
O=C(Cn1c(=O)n(-c2ccccc2)c(=O)n1CC(=O)N1CCCCC1)N1CCCCC1	none
CCCc1ccc(Oc2cn[nH]c2-c2ccc(O)c(C)c2O)cc1	PTK2B oligo ant -3.5, CYP2C9 inhib 99, CYP2C19 inhib 98
CCOc1ccc(C(C)=O)cc1CSc1nnc(-c2cccs2)n1CC1CCCO1 (centres undefined)	CYP2C9 inhib 82, CYP2C19 inhib 90
c1ccc2c3c([nH]c2c1)-c1[nH]ncc1CC3	CYP2C9 inhib 67
CC(C)SCc1nc2ccccc2[nH]1	none (no result: Cav3 T inh)
CCn1c(-c2cc3ccccc3cc2O)n[nH]c1=S	CYP2C19 inhib 52
COc1ccc(-c2nnc(CSc3nc4ccccc4c(=O)n3CC(C)C)o2)cc1OC	CYP2C9 inhib 97, CYP2C19 inhib 92
Cc1c(NS(=O)(=O)c2cccc(C(=O)NCc3ccc(Cl)cc3)c2)c(=O)n(-c2ccccc2)n1C	CYP2C19 inhib 50.7
CCOC(=O)N1CCC(n2c(SCC(=O)NCc3ccco3)nc3ccsc3c2=O)CC1	CYP2C9 inhib 63
CN(C)c1ccc(C(=O)c2ccccc2)cc1	CYP2C19 inhib 88 (no result: Cav3 T inh)
Cc1sc2nc3n(c(=O)c2c1C)Cc1ccccc1-3	none (no result: Cav3 T inh, PTK2B oligo ant)
CC(=O)Nc1ccc(NC(=S)Nc2ccccc2)cc1	none
CC1CCCN(C(=O)Nc2cccc(NC(=O)N3CCCC(C)C3C)c2)C1C (centres undefined)	Cav3 T inh -5.8
Cc1ccccc1OCCCCCn1ccnc1	CYP2C9 inhib 100.3, CYP2C19 inhib 100.4
CCOC(=O)N1CCN(c2nc3ccccc3nc2C(C#N)C(=O)NCCc2ccccc2)CC1 (centres undefined)	CYP2C9 inhib 73, CYP2C19 inhib 65
COc1ccc(-c2ccc3oc(-c4ccc(OC)cc4)c(C#CCO)c3c2)cc1	none (no result: CYP2C9 act, PTK2B oligo ant, CYP2C19 act, CYP2C9 inhib, CYP2C19 inhib)
COCCSc1ccccc1C(=O)NCc1ccco1	none
Fc1ccc(-c2n[nH]c(=S)n2CC2CCCO2)cc1 (centres undefined)	none
CC(=O)Nc1ccc(S(=O)(=O)NCc2ccc(C)cc2)cc1	CYP2C19 inhib 60
CN(C)C(=O)c1ccccc1Sc1ccc(Cl)cc1Cl	CYP2C9 inhib 58, CYP2C19 inhib 95 (no result: Cav3 T inh)
O=C(CCc1ccc(S(=O)(=O)NCc2ccccc2)cc1)NCc1cccnc1	none (no result: Cav3 T inh, CYP2C9 act, CYP2C19 act, CYP2C9 inhib, CYP2C19 inhib)
Cc1cc(/C=N\NC(=O)c2cccs2)c(C)n1-c1ccc2ncccc2c1	none
FC(F)(F)c1ccc(Sc2nnc(-c3cccs3)n2CC2CCCO2)nc1 (centres undefined)	CYP2C9 inhib 52, CYP2C19 inhib 91
N#CCSc1nnc(Cc2cccc3ccccc23)n1C1CCCCC1	Cav3 T inh -5.7, CYP2C19 inhib 57
Cc1cc(C)c2c(=O)[nH]c(SCC(=O)c3ccc(C(C)C)cc3)nc2n1	CYP2C9 inhib 51
CC(=O)N(CCN(C(C)=O)c1ccccc1)c1ccccc1	CYP2C19 inhib 73
c1ccc(OCCCCn2cnc3ccccc32)cc1	CYP2C19 inhib 60
COc1ccc(C2=CC(=O)OC3(CCCC3)O2)cc1	none
CNc1ncc(C(=O)c2ccc(Cl)c(Cl)c2)s1	CYP2C19 inhib 53
c1ccc2[nH]c(SCCN3CCOCC3)nc2c1	CYP2C19 inhib 59
CC1(C)CC(=O)C(CC2=C(O)CC(C)(C)CC2=O)=C(O)C1	CYP2C19 inhib 86
Cc1nn(-c2ccc(C(=O)Nc3nnc(C4CC4)s3)cc2)c(C)c1Cl	none
CN(Cc1ccccc1)S(=O)(=O)c1ccc(Cl)c(C(=O)NCc2ccc3c(c2)OCO3)c1	none (no result: Cav3 T inh, CYP2C9 act, CYP2C19 act, CYP2C9 inhib, CYP2C19 inhib)
CCOc1ccc(NC(=O)CSc2nnc(-c3ccncc3)n2CC2CCCO2)cc1 (centres undefined)	none
c1ccc(-c2nnc(CN3CCCc4ccccc43)o2)cc1	CYP2C9 inhib 76, CYP2C19 inhib 78 (no result: Cav3 T inh)
COC(C[C@@H]1O[C@@H]1[C@@H](O)COCc1ccccc1)OC	none (no result: CYP2C9 act, PTK2B oligo ant, CYP2C19 act, CYP2C9 inhib, CYP2C19 inhib)
Cc1cc(C)n(-c2nc(NC(C)(C)C)nc(NC(C)(C)C)n2)n1	none
CCN(CC)S(=O)(=O)c1ccc(Cl)c(C(=O)Oc2cccc(-c3cnc4ccccc4n3)c2)c1	none (no result: Cav3 T inh)
O=C(NCC(=O)N1CCCC1)c1cccs1	none
COc1cccc(C(=O)CSc2nnc(CNS(C)(=O)=O)n2-c2ccc(C)cc2)c1	none
CCCn1c(=S)[nH]c2cc(C(=O)N3CCCC(C(=O)OCC)C3)ccc2c1=O (centres undefined)	none
Cn1cnnc1SCC(=O)Nc1ccc2nc(SCc3cccc4ccccc34)sc2c1	CYP2C19 inhib 59
Cc1cc(C)c2c(c1)-c1c(ssc1=S)C(C)(C)N2C(=O)CSc1nncn1C	none
CC(C)(C)OC(=O)NC(CCCCNC=O)C(=O)O (centres undefined)	none
Cc1ccc(N(CC(=O)NC2CCCC2)C(=O)c2c(C)noc2C)cc1C	none
CCc1ccc(OCCNC(=O)c2ccc(S(=O)(=O)N(C)C)cc2)cc1	none
Cc1ccc(OCCNC(=O)c2ccccc2N)cc1	none (no result: CYP2C9 act, PTK2B oligo ant, CYP2C19 act, CYP2C9 inhib, CYP2C19 inhib)
COC(=O)CN(Cc1ccccc1)S(=O)(=O)c1ccc(OC)c(OC)c1	CYP2C19 inhib 57
Cc1cc2n(n1)C(c1cccs1)Nc1ccccc1-2 (centres undefined)	none
CCN1CCCC1Cn1cnc2c([nH]c3cccc(Cl)c32)c1=O (centres undefined)	none
COc1cccc2c1C(CO)N1C(C#N)C3CC(C(=O)O)C(C1C2)N3C (centres undefined)	none (no result: CYP2C9 act, PTK2B oligo ant, CYP2C19 act, CYP2C9 inhib, CYP2C19 inhib)
C=CCn1c(SCC(=O)N2CCN(c3ccc(F)cc3)CC2)nnc1-c1cccs1	CYP2C19 inhib 65.0 (no result: PTK2B oligo ant)
COC(=O)c1cn(C(=O)c2cccs2)c2ccccc12	CYP2C9 inhib 59
CC1(C)CC(=O)C/C(=N/NC(=O)CCCOc2ccc(Cl)cc2Cl)C1	none
COc1ccc(CCNC(=O)CSc2nc3ccccc3o2)cc1	CYP2C9 inhib 99, CYP2C19 inhib 92
Cc1cc(C)c2c(=O)n(-c3ccccc3)[nH]c2n1	none
CCn1c2ccccc2n2c(=O)c(=O)n(CC(=O)Nc3ccc(C(C)C)cc3)nc12	none (no result: Cav3 T inh, CYP2C9 act, CYP2C19 act, CYP2C9 inhib, CYP2C19 inhib)
COc1ccc2[nH]c(=O)c(CN(CCc3cccc(C)c3)C(C)=O)cc2c1	CYP2C9 inhib 63, CYP2C19 inhib 86

Bioassay records deposited in PubChem BioAssay by several laboratories.
